Hits are enriched below; roughly 4.6% of the tested compounds scored in any of these assays.
PfHsp90 set2: inhibits growth of yeast expressing Plasmodium falciparum Hsp90 | S. cerevisiae expressing PfHsp90, BacTiter-Glo ATP, 48 h; yeast lacking PDR1 and PDR3 efflux regulators | inhibition, % at 9.4 µM | 0.32% of 310,000 active | AID 504621;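 active means every replicate shows inhibition above about 80%, whatever the replicate mean, limit read from the data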;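 further: 0% = DMSO neutral controls and 100% = 20 µM radicicol positive controls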
SKKanGAS inh: blocks kanamycin growth of S. pyogenes SKKanGAS strain; 1.3% of 300,000 active; inhibition, % at 7.5 µM; BacTiter-Glo, 6 h;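 active means mean replicate score, as percent of positive control median, at least 50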;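 further: strain carries kanamycin resistance gene driven by streptokinase promoter and grows in 40 µg/ml kanamycin; loss of luminescence reflects streptokinase promoter inhibition or plain growth inhibition; 0% = median of DMSO wells and 100% = positive control at its reference dose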
TIM10 inh: TIM10 yeast growth inhibition; 1.4% of 330,000 active; inhibition, % at 10 µM; S. cerevisiae TIM10 strain growth, BacTiter-Glo luminescence, 24 h; AID 463195;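 active means inhibition of 40% or more at the single tested concentration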;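 further: wild-type TIM10 isogenic control strain grown at permissive 25 °C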
tim10-1 inh: tim10-1 yeast growth inhibition. S. cerevisiae tim10-1 ts strain growth, BacTiter-Glo, 24 h. inhibition, % at 20 µM. 2.2% of 330,000 active;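 active means inhibition of at least 40%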;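 further: mutant grown at 25 °C; 0% = DMSO wells with yeast and 100% = wells holding no yeast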
tim23-1 inh: growth inhibitors of tim23-1 mutant yeast; AID 463212; 1.3% of 330,000 active; S. cerevisiae tim23-1 growth, BacTiter-Glo luminescence, 24 h; inhibition, % at 20 µM;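 active means growth inhibition of the mutant yeast at or above 50%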;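 further: temperature-sensitive mutant grown at 25 °C; plate controls were DMSO-treated mutant yeast for no effect and medium wells lacking yeast for full effect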
NLRP3 yeast inh: inhibitors of NALP3 inflammasome in yeast. inhibition, % at 10 µM. Yeast reconstituted NLRP3/ASC/caspase-1, beta-gal luminescence, 24 h. 0.39% of 330,000 active. AID 2825;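 active means inhibition of 50% or more; inactive means inhibition below 50%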;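 further: plate controls were induced DMSO wells for no effect and uninduced yeast grown without galactose for full effect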
tim10-1 confirm: confirmation of tim10-1 mutant yeast growth inhibitors | 56% of 7,400 active | shares compounds with tim10-1 inh | S. cerevisiae tim10-1 ts strain growth, BacTiter-Glo, 24 h | inhibition, % at 20 µM;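 active means inhibition of yeast growth at or above a set limit in either of two repeat tests at 20 µM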;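 further: tim10-1 mutant grown at permissive 25 °C to find synthetic lethal compounds; 0% = DMSO yeast wells and 100% = medium wells without yeast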
TIM10 conf: TIM10 yeast growth inhibition, confirmed; 63% of 4,600 active; shares compounds with TIM10 inh; inhibition, % at 10 µM; S. cerevisiae tim10 strain growth, BacTiter-Glo luminescence, 24 h;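 active means inhibition of yeast growth at or above a set limit in either of two replicates at 10 µM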;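 further: this counterscreen used the strain with wild-type TIM10; 0% = yeast with DMSO and 100% = medium wells lacking yeast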
tim23-1 conf: tim23-1 yeast growth inhibition, confirmed. shares compounds with tim23-1 inh. S. cerevisiae tim23-1 growth, BacTiter-Glo luminescence, 24 h. inhibition, % at 20 µM. 83% of 4,400 active. AID 463218;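 active means inhibition above about 39% in either of two replicate wells at 20 µM, limit read from the data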;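 further: temperature-sensitive tim23-1 mutant grown at 25 °C; 0% = DMSO wells with yeast and 100% = medium wells without yeast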
Starred values were filed as active, the others as inactive; · = not tested or not shown.

SMILES	PfHsp90 set2	SKKanGAS inh	TIM10 inh	tim10-1 inh	tim23-1 inh	NLRP3 yeast inh	tim10-1 confirm	TIM10 conf	tim23-1 conf
O=C(NNC1=C(C(=O)C(F)(F)F)CCC1)c1ccccc1Cl	0	16	14	15	7	13	·	·	·
Cc1ccc2nc(COC(=O)c3ccc(Cl)nc3)cc(=O)n2c1	9	·	-29	-43	-7	-7	·	·	·
O=C(c1ccc2c(c1)OCCO2)C1CCN(S(=O)(=O)c2ccccc2F)CC1	-31	0	42*	50*	53*	23	43*	30	48*
Cc1ccc(CSCC(=O)N(CCC(C)C)c2c(N)n(Cc3ccccc3)c(=O)[nH]c2=O)cc1	·	4	4	-7	-4	17	·	·	·
CC(=O)/C=C/c1ccc2ccccc2n1	-3	-11	59*	65*	71*	33	65*	60*	82*
CC(=O)Nc1ccc(N2CCCCC2)c(C(=O)Nc2cccc(C)c2)c1	-12	17	38	43*	54*	-2	57*	·	50*
Oc1c(Cl)cc(Cl)cc1/C=N/Nc1ncc(Br)cn1	-7	16	-1	12	-4	13	·	·	·
CSc1nc2nccc(-c3ccc(Oc4ccccc4)cc3)n2n1	-33	·	-10	-9	8	18	·	·	·
CC(=O)Nc1ccc(NC(=O)COC(=O)/C(=C/c2ccccc2)n2nnnc2C)cc1	24	-3	11	-3	4	21	·	·	·
COc1ccc2c(COC(=O)[C@@H]3CCCN3S(=O)(=O)c3ccc(Cl)cc3)cc(=O)oc2c1	·	·	-16	12	20	19	·	·	·
CS(=O)(=O)c1ccc2nc(NC(=O)c3cccs3)sc2c1	32	·	31	44*	60*	-2	41*	·	54*
CC1CCCN(C(=O)CN2C(=O)CSc3ccc(S(=O)(=O)N4CCOCC4)cc32)C1 (stereo not drawn)	14	-5	3	3	-16	2	·	·	·
COC(=O)c1ccccc1NC1=C/C(=N\S(=O)(=O)c2cccs2)c2ccccc2C1=O	0	22	41*	46*	56*	38	41*	27	40*
COc1ccc(CNC(=S)N/N=C/c2ccncc2)cc1	-12	-4	34	35	-14	5	·	·	·
CC(=O)NN1C(=O)/C(=C\c2ccc(O)cc2)SC1=S	2	4	5	1	11	15	·	·	·
Cc1ccc(OC(=O)c2ccc(C)c([N+](=O)[O-])c2)cn1	10	0	-1	8	7	19	·	·	·
O=C(CCC(=O)N1CCN(Cc2ccccc2)CC1)Nc1nnc(C2CCCCC2)s1	-4	-3	7	8	18	11	·	·	·
COc1ccccc1CNC(=O)c1ccc2ccccc2n1	-21	-2	-11	7	25	38	·	·	·
O=C(COc1c(F)c(F)c(C(F)(F)F)c(F)c1F)Nc1ccc(N2CCOCC2)c(Cl)c1	6	6	43*	58*	41	20	45*	34*	·
COc1cccc(N=Cc2nc(-c3ccccc3)oc2OC(C)=O)c1	-5	3	44*	64*	74*	1	51*	34*	70*
Cc1ccc(-c2cc(-c3ccccc3[N+](=O)[O-])[nH]n2)c(O)c1	-9	4	44*	52*	60*	10	42*	31*	66*
COc1cnc(-c2ccccn2)nc1Sc1cccc(Cl)c1	-23	67*	31	44*	63*	33	28	·	55*
CN(c1ccc(O)cc1)c1nc(-c2cccs2)cs1	-2	3	64*	49*	72*	27	44*	57*	52*
O=[N+]([O-])c1cc(Cl)cc2c1nc(NCCO)c1ccccc12	-5	32	40	67*	55*	9	50*	·	47*
